This is a sample that favours compounds with a hit; in the whole collection about 20% have one here.
Shiga toxin inh – inhibitors of Shiga toxin in Vero cells | inhibition, % at 38.7 µM | Vero cells, Shiga toxin protein synthesis inhibition reporter | 290,000 compounds, 9.2% hits; in the data active means inhibition mostly above about 28%, no sharp cut-off; inactive means mostly below about 43%
Cycloheximide cs – counter-screen for Shiga toxin inhibitors: cycloheximide protein synthesis inhibition; cell reporter, cycloheximide protein synthesis inhibition counterscreen; max response, %; 300,000 compounds, 12% hits; in the data active means max response mostly above about 13%, no sharp cut-off; inactive means mostly below about 14%; further: read at 38.3 µM for the half of the compounds with a filed dose
HCMV inh – human cytomegalovirus inhibition; HFF cells, HCMV-luciferase reporter, 72 h; hits give low values; activity change, negative = inhibition, % at 57.5 µM; 410,000 compounds, 4.5% hits; in the data active means activity change below about -60%; inconclusive means no clear call, values can overlap the other calls; inactive means above about -39%
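Cell-based, HFFs, 1000 cells/well, 16 h 37C; cpds in DMSO + HCMV-luc, MOI 1 PFU/cell; 72 h 37C; OneGlo luminescence after 5 min RT; norm. to buffer vs Salinomycin 10uM.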
Pf growth 96h – P. falciparum growth inhibition at 96 hours; 320,000 compounds, 6.9% hits; Potency, µM (series often up to 28.7 µM), actives largely listed as inhibitors; P. falciparum luciferase reporter growth, 96 h
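Readout is luminescence from an integrated firefly luciferase in P. falciparum. Red cells, 2% hematocrit and 0.05% parasitemia final, were cultured with compound through two parasite generations (96 hours) at 37 C, 5% CO2.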
Pf growth 48h – P. falciparum growth inhibition at 48 hours (one generation); P. falciparum luciferase growth in erythrocytes, 48 h; Potency, µM (highest dose often 28.7 µM), hits mostly inhibitors; 310,000 compounds, 5.9% hits; AID 504832
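Erythrocytes infected with P. falciparum carrying an integrated firefly luciferase reporter (2% hematocrit, 0.1% parasitemia final) were exposed to compounds in RPMI 1640 with 0.5% Albumax at 37 C, 5% CO2. Growth inhibition was scored as reduced luminescence.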
Large screens that a line does not name were inactive. Unless noted, the call rests on the fitted dose curve; in most records, active means well fitted inhibition curve with a large enough effect; inconclusive means small, poorly fitted or top-dose-only effect, or another doubt; inactive means no such curve, though single readings can be large or run the other way.

O=C(Nc1ccccc1C(=O)O)c1ccccc1	none (no result: Pf growth 48h)
CCc1ccc(-c2cc(C)no2)cc1S(=O)(=O)N1CCN(c2ccc(OC)cc2)CC1	HCMV inh -67, Pf growth 48h inconclusive
O=C(N/N=C/c1cc2c(cc1Cl)OCO2)c1ccncc1	none
CC(=O)Oc1cccc(C(=O)Nc2ccc(NC(=O)c3cccs3)cc2)c1	Shiga toxin inh 162.7, Cycloheximide cs 41.6
COc1ccccc1N/N=C(\C#N)C(=N)N1CCOCC1	none
O=C(CCCN1C(=O)/C(=C\c2ccccc2)SC1=S)Nc1ccc(O)cc1C(=O)O	HCMV inh inconclusive
COC(=O)c1sc(NC(=O)COc2ccccc2OC)nc1C	none
Cc1ccc(OCC(=O)NCCCNC(=O)c2ccncc2)cc1C	none
Clc1ccc(/C=C\c2nccc3c2[nH]c2ccccc23)cc1	Pf growth 48h 4.7µM
CCCCC[C@H](O)/C=C\[C@@H]1[C@H](O)CC(=O)[C@@H]1CCCCCCC(=O)O	Pf growth 96h 5.1µM, Pf growth 48h inconclusive (no result: Shiga toxin inh, Cycloheximide cs, HCMV inh)
C/C(=N\Nc1cccc([N+](=O)[O-])c1)c1cc2ccccc2o1	Shiga toxin inh 44, Cycloheximide cs 40
CCN(CC)S(=O)(=O)c1ccc(N2CCCC2)c(NC(=O)Cc2cc(OC)c(OC)c(OC)c2)c1	Pf growth 96h inconclusive, Pf growth 48h 7.38µM
CCC(C)(C)NC(=O)C(c1ccc(OC)cc1)N(C(=O)CCC(=O)Nc1cc(C)on1)C(C)(C)C (centres undefined)	Pf growth 96h 12µM, Pf growth 48h inconclusive
CC(Sc1nnc(Cc2ccccc2)o1)C(=O)Nc1ccccc1[N+](=O)[O-] (centres undefined)	none (no result: Shiga toxin inh, Cycloheximide cs)
CCCCCCN1C[C@@H](O)[C@H](n2cc(COC(=O)c3ccccc3)nn2)C[C@@H]1c1ccc(OC)cc1	HCMV inh -101 (no result: Shiga toxin inh, Cycloheximide cs, Pf growth 96h, Pf growth 48h)
O=C1CN2Cc3c(ccc(Cl)c3Cl)N=C2N1	none (no result: HCMV inh, Pf growth 96h, Pf growth 48h)
CCc1cccc2c(C(=O)COC(=O)c3ccc([N+](=O)[O-])s3)c[nH]c12	Pf growth 96h inconclusive, Pf growth 48h inconclusive
COc1cccc(-c2cc(C(=O)N3CCN(C(=O)c4ccco4)CC3)[nH]n2)c1	Pf growth 96h inconclusive, Pf growth 48h inconclusive
COC(=O)c1c(-c2ccccc2)c[nH]c1C	Shiga toxin inh 82, Cycloheximide cs 24
O=c1c2nncn2ccn1-c1ccc(F)c(F)c1	none (no result: Shiga toxin inh, Cycloheximide cs, Pf growth 96h, Pf growth 48h)
C=CCOC(=O)Nc1nc(CCNC(=O)OCc2ccccc2)c(C(=O)O)s1	none (no result: Shiga toxin inh, Cycloheximide cs, Pf growth 96h, Pf growth 48h)
C/C=C/c1ccc(OCC(=O)Nc2ccncc2)c(OC)c1	Shiga toxin inh 38.6, Cycloheximide cs 21.0, HCMV inh -82.6
Cc1cccc(NC(=O)CNC(=O)c2ccco2)n1	none (no result: Shiga toxin inh, Cycloheximide cs)
Cc1ccc(N(C(=O)Cn2nnc(-c3ccc(F)cc3)n2)C(C(=O)NC(C)(C)C)c2ccncc2)cc1 (centres undefined)	HCMV inh inconclusive, Pf growth 48h 4.7µM
Cc1cc(NC(=O)c2ccccc2)sc1C	Shiga toxin inh 56, Cycloheximide cs 33
O=C(CNC(=O)c1cccs1)N/N=C/c1c(F)cccc1Cl	Shiga toxin inh 36.8, Cycloheximide cs 16.3, HCMV inh -60.0
Cc1ccc(C(=O)Nc2cnc3ccccn3c2=O)cc1	Shiga toxin inh 103, Cycloheximide cs 41 (no result: Pf growth 96h)
NNc1nc2cccnc2n(CCNc2ncc(C(F)(F)F)cc2Cl)c1=O	HCMV inh inconclusive, Pf growth 96h 12µM, Pf growth 48h inconclusive
CCCc1cc(=O)[nH]c(SCC(=O)NC(=O)OCC)n1	HCMV inh inconclusive (no result: Pf growth 48h)
CCOC(=O)c1sc(NC(=O)C2C3C=CC(C3)C2C(=O)O)nc1C (centres undefined)	none (no result: Pf growth 48h)
CC1CCCN(C(=O)CNS(=O)(=O)c2cccs2)C1 (centres undefined)	Cycloheximide cs 27, Pf growth 96h inconclusive
CCOC(=O)CSc1nc(Cc2ccccc2)nc2ccccc12	HCMV inh -66
CC(C)N(Cc1cc2ccccc2[nH]c1=O)C(=O)c1ccco1	none
NC(=O)C1CCCN(C(=O)c2ccc3oc(Cc4ccc(Cl)cc4)nc3c2)C1 (centres undefined)	Pf growth 96h inconclusive
C=CCn1c(SCC(=O)c2ccc(Cl)cc2)nnc1-c1ccc2c(c1)OCO2	Pf growth 96h 12µM, Pf growth 48h inconclusive
c1coc(Cn2c(-c3ccco3)nc3ccccc32)c1	Shiga toxin inh 45.3, Cycloheximide cs 17.1, HCMV inh inconclusive
CCOc1ccc(S(=O)(=O)N(C)CC(=O)NCc2ccc3c(c2)OCO3)cc1	Pf growth 96h inconclusive
Cc1ccc(-n2nc(CO)c(C(=O)NCc3cccnc3)n2)cc1	none (no result: Shiga toxin inh, Cycloheximide cs, Pf growth 96h, Pf growth 48h)
COc1ccc(NS(=O)(=O)c2cccc(C(=O)NCC3(N(C)C)CCCCC3)c2)cc1	Pf growth 96h inconclusive (no result: Shiga toxin inh, Cycloheximide cs)
COc1cc(C2C(C#N)=C(N)Oc3cc(N(C)C)ccc32)cc2c1OCO2 (centres undefined)	HCMV inh -78, Pf growth 48h inconclusive
CCOC(=O)[C@]12Cc3cc(C)ccc3[C@H]1N(C)C(=O)c1ccccc12	none (no result: Shiga toxin inh, Cycloheximide cs, Pf growth 96h, Pf growth 48h)
C=C(C)C1Cc2cc3ccc(=O)oc3cc2O1 (centres undefined)	Cycloheximide cs 16.4, Pf growth 96h inconclusive
O=C(Nc1ccc(Oc2ccccc2)nc1)C1CCCCN1Cc1cccc(O)c1 (centres undefined)	Pf growth 96h 5.9µM, Pf growth 48h inconclusive
Cc1oc(-c2ccc(C(=O)NC(C)c3ccccc3)cc2)nc1CS(=O)(=O)c1ccccc1 (centres undefined)	none (no result: Shiga toxin inh, Cycloheximide cs, Pf growth 96h, Pf growth 48h)
OCC1(CCOc2ccccc2)CCN(C2Cc3ccccc3C2)CC1	Pf growth 96h inconclusive, Pf growth 48h 8.3µM
CC(C)(O)[C@H]1Cc2cc3ccc(=O)oc3cc2O1	Shiga toxin inh 81.8, Cycloheximide cs 39.4
COC(=O)C1=C(C(=O)OC)[C@@H]2N(Cc3ccccc3)c3ccccc3[C@@]23C[C@@H](C(=O)OC)N(C(=O)CC(C)C)C3=N1	Pf growth 96h 4.65µM, Pf growth 48h 4.15µM
Cc1sc2ncn(CC(=O)Nc3ccccc3F)c(=O)c2c1-c1ccccc1	HCMV inh inconclusive
O=C(N/N=C(\Cc1ncc[nH]1)c1ccccc1)c1ccncc1	HCMV inh -91, Pf growth 96h inconclusive, Pf growth 48h inconclusive
O=C(O)Cn1nc(-c2ccccc2)cc1-c1ccccc1	none
O=C(N/N=C/C=C/c1ccccc1)c1ccccn1	Shiga toxin inh 68.3, Cycloheximide cs 55.1
CCc1ccc(-n2c(C)n[nH]c2=S)cc1	none
Oc1cc2c(cc1CN1CCN(c3cccc(C(F)(F)F)c3)CC1)CCC2	Pf growth 96h 1.2µM, Pf growth 48h 1.7µM
CCC(=O)Nc1ccc(NC(=O)CSc2nnnn2C(C)C)cc1	none
O=C(N/N=C/C(Br)=C/c1ccccc1)c1cnccn1	Shiga toxin inh 99.1, Cycloheximide cs 50.2, HCMV inh -60.5, Pf growth 96h inconclusive, Pf growth 48h inconclusive
CCN(c1ccc(C)cc1C)S(=O)(=O)c1nnc(NC(=O)C(C)(C)C)s1	Pf growth 96h inconclusive, Pf growth 48h 10.4µM
COc1ccc(CNC(=O)c2cc(-c3cccs3)on2)cc1	Cycloheximide cs 19 (no result: Pf growth 96h)
C[C@@H]1CN([C@H](C)CO)C(=O)CCCn2nncc2CO[C@H]1CN(C)C(=O)Nc1cccc(Oc2ccccn2)c1	none (no result: Shiga toxin inh, Cycloheximide cs, Pf growth 96h, Pf growth 48h)
COc1ccc(NC(=S)N(CCC(C)C)C2CCN(C(C)C)CC2)cc1Cl	HCMV inh -62.3, Pf growth 96h inconclusive, Pf growth 48h inconclusive
CCOC(=O)C(C)NC(=O)CCc1nnc2ccc(N3CCCCC3)nn12 (centres undefined)	none (no result: Pf growth 48h)
O=[N+]([O-])c1ccc(/C=N/n2cnc3ccccc32)s1	Pf growth 96h inconclusive, Pf growth 48h 5.86µM
COc1ccc(-c2nnn(-c3cc(Cl)cc(Cl)c3)c2N)cc1	Pf growth 96h inconclusive, Pf growth 48h inconclusive
CCCCCn1c(=O)[nH]c2cc(C(=O)NCc3ccc(OC)cc3)ccc2c1=O	none (no result: Shiga toxin inh, Cycloheximide cs, Pf growth 96h, Pf growth 48h)
